Assay results reported in PubChem BioAssay (NCATS).
Inconclusive results are not listed. Where a call stands in place of a potency, no number is given. Activity calls are given as the source filed them. Calls come from the whole dose curve; as a rule, active = well fitted inhibition curve with a large enough effect; inconclusive = small, poorly fitted or top-dose-only effect; inactive = no such curve, though single readings can be large or run the other way.

Biological target: Cytochrome P450 3A7 (Homo sapiens) (UniProt P24462)
Test: Cytochrome P450 family 3 subfamily A member 7 (CYP3A7) small molecule antagonists: luciferase biochemical qHTS assay (AID 1963596); note: nearly all actives have a fitted effect of over 40% in size
Settings: P450-Glo CYP3A7 enzyme luminescence, 1 h; series mostly up to 57.4 µM
Method in brief: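 P450-Glo luminescent assay: CYP3A7 enzyme converts a proluciferin substrate to luciferin, detected by luciferase reagent; light proportional to activity. Compounds in DMSO preincubated 10 min with enzyme-substrate mix at room temperature, then NADPH regeneration added for 1 h.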

Cytochrome P450 3A7 (Homo sapiens), sequence (P24462 whole entry, looked up): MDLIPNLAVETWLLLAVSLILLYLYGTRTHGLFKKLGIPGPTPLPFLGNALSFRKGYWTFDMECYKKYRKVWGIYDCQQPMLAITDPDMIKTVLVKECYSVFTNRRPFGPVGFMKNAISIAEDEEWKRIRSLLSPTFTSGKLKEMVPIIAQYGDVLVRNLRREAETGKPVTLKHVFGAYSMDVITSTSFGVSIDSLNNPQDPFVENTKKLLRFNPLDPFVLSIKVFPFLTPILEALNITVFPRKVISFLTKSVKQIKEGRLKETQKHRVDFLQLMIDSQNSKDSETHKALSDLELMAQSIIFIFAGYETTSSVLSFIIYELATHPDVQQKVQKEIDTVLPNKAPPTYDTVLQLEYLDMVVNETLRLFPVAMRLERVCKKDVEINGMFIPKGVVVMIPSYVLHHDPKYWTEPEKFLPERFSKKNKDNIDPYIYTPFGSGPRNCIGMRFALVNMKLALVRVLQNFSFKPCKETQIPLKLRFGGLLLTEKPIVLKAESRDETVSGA

| SMILES | Potency |
| --- | --- |
| Cc1cc(N)c2cc(NC(=O)Nc3ccc4nc(C)cc(N)c4c3)ccc2n1 | inactive |
| C=CCNCCCCCC[N+](C)(C)C | inactive |
| C=Cc1ccccc1 | inactive |
| C[C@H](NCCc1ccc(O)cc1)[C@H](O)c1ccc(O)cc1 | inactive |
| O=C(Nc1ccc(Cl)c(Cl)c1)C1CC1 | inactive |
| Nc1nc(N)c2nc(CNc3ccc(C(=O)N[C@@H](CCC(=O)O)C(=O)O)cc3)cnc2n1 | inactive |
| CCCCCCCC(=O)O | inactive |
| CC(C)NC(=O)c1ccc(C#Cc2ccncc2)cn1 | inactive |
| COc1ccc(-n2nc3c(N4CCCC(C(=O)NCc5ccc(C)cc5)C4)nnc(C)c3c2C)cc1 (stereo not given) | inactive |
| CC(C)Nc1nc(Nc2ccccc2)nc(-c2ccccc2)n1 | inactive |
| COc1ccc(-c2nc(-c3ccc(-c4cccc(Cl)c4)o3)[nH]c2-c2ccc(OC)cc2)cc1 | inactive |
| COC(=O)c1ccccc1O | inactive |
| S=C=Nc1ccc(N=C=S)cc1 | inactive |
| CCc1ccccc1OC[C@@H](O)CN[C@H]1CCCc2ccccc21 | inactive |
| NCC1OC(OC2C(N)CC(N)C(OC3OC(CO)C(O)C(N)C3O)C2O)C(N)CC1O (stereo not given) | inactive |
| CCc1ccc(C2=CC(c3c(F)cccc3Cl)n3c(nc4ccccc43)N2)cc1 (stereo not given) | inactive |
| COC(=O)CCC[N+](C)(C)C | inactive |
| Fc1ccc(CN2CCC(Nc3ccc(C(F)(F)F)nn3)CC2)cc1F | inactive |
| CCOC(=O)N1c2ccc(C(F)(F)F)cc2C(N(Cc2cc(C(F)(F)F)cc(C(F)(F)F)c2)C(=O)OC)CC1CC (stereo not given) | inactive |
| CCOc1ccc(NC(=O)Cn2cc(C(=O)c3cccs3)c3ccccc32)cc1 | inactive |

| SMILES | Potency |
| --- | --- |
| NC(=O)C(CCC(F)(F)F)N(Cc1ccc(-c2ncon2)cc1F)S(=O)(=O)c1ccc(Cl)cc1 (stereo not given) | inactive |
| CC(=O)Oc1cc(C(F)(F)F)ccc1C(=O)O | inactive |
| FCOC(C(F)(F)F)C(F)(F)F | inactive |
| CN[C@@H]1[C@@H](O)[C@@H](O[C@@H]2[C@@H](O)[C@H](O[C@H]3O[C@H]([C@@H](C)NC)CC[C@H]3N)[C@@H](N)C[C@H]2N)OC[C@]1(C)O | inactive |
| COc1cc(F)c(C(C)C)cc1-c1ccc(C(F)(F)F)cc1CN1C(=O)OC(c2cc(C(F)(F)F)cc(C(F)(F)F)c2)C1C (stereo not given) | inactive |
| CC(C)c1ccc(-n2ncc3c(=O)n(CC(=O)Nc4cc(F)ccc4Cl)cnc32)cc1 | inactive |
| Cc1noc(=O)c2ccc(NC(=O)C(O)(CC(C)(C)c3cccc4c3OCC4)C(F)(F)F)cc12 (stereo not given) | inactive |
| c1ccc(-n2cnnn2)cc1 | inactive |
| CC(C)(C)NS(=O)(=O)c1cncc(-c2cc(F)c3nc(N)nn3c2)c1 | inactive |
| COc1ccccc1NC(=O)Cc1c(C(=O)O)[nH]c2ccc(Cl)cc12 | inactive |
| CC[C@H]1OC(=O)C[C@@H](O)[C@H](C)[C@@H](O[C@@H]2O[C@H](C)[C@@H](O[C@H]3C[C@@](C)(O)[C@@H](O)[C@H](C)O3)[C@H](N(C)C)[C@H]2O)[C@@H](CC=O)C[C@@H](C)C(=O)/C=C/C(C)=C/[C@@H]1CO[C@@H]1O[C@H](C)[C@@H](O)[C@@H](OC)[C@H]1OC | inactive |
| COCC(=O)N1CCc2cc(-c3csc(NC(=O)c4cc(OC)cc(OC)c4)n3)ccc21 | inactive |
| Cn1nnc(-c2ccc(-c3ccc(N4C[C@H](CO)OC4=O)cc3F)cn2)n1 | inactive |
| OC[C@H]1O[C@@H]2O[C@H]3[C@H](O)[C@@H](O)[C@@H](O[C@H]4[C@H](O)[C@@H](O)[C@@H](O[C@H]5[C@H](O)[C@@H](O)[C@@H](O[C@H]6[C@H](O)[C@@H](O)[C@@H](O[C@H]7[C@H](O)[C@@H](O)[C@@H](O[C@H]1[C@H](O)[C@@H]2O)O[C@@H]7CO)O[C@@H]6CO)O[C@@H]5CO)O[C@@H]4CO)O[C@@H]3CO | inactive |
| COC(=O)c1ccc(C2C=C(c3ccc(Cl)cc3)Nc3nc4ccccc4n32)cc1 (stereo not given) | inactive |
| Cc1cc(OCCCS(C)(=O)=O)cc(C)c1-c1cccc(COc2ccc3c(c2)OCC3CC(=O)O)c1 (stereo not given) | inactive |
| Fc1ccc(-c2c3cccc(C(F)(F)F)c3nn2Cc2ccc(F)cc2Cl)cc1 | inactive |
| N#Cc1c[nH]c2c(C(=O)N3CCN(CCc4ccc(F)cc4)CC3)cccc12 | inactive |
| Cc1nc(C)c(-c2ccc(C3CCC(CC(=O)O)CC3)cc2)nc1C(N)=O (stereo not given) | inactive |
| CC(C)[C@H]1CC[C@H](C)C[C@H]1O | inactive |
